From PubChem BioAssay
The source made the active and inactive calls.

Legend:
[1] = tested on: Human papillomavirus type 1a protein E7 (residues 44-93); assay: HPV1a E7 fragment binders on microarrays, primary screen, biochemical, small-molecule microarray, residues 44-93, 635 nm fluorescence (AID 1108); conditions: small-molecule microarray binding, fluorescence 635 nm; higher = more signal;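 note: E7 fragment applied at 1 µg/mL in TBST for 1 h at 4 C; score combines spot fluorescence with its signal to noise ratio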
[2] = modulators of HCV replicon luciferase signal, primary screen, HCV replication inhibitor project, Huh7 cells, luciferase reporter (AID 1109); conditions: 48 h, higher = more signal;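 note: huh7 hepatoma cells harbouring a luciferase neomycin HCV replicon reporter; luciferase luminescence as measure of HCV replicon replication; test concentration not given here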
[3] = target: Left-right determination factor 2 (Homo sapiens) (UniProt O00292); assay: LEFTY2 binders on small-molecule microarrays, primary screen, biochemical, small-molecule microarray, 635 nm fluorescence scan (AID 1110); conditions: LEFTY2 binding, higher = more signal
Sequence of Left-right determination factor 2 (Homo sapiens) (O00292 whole entry, looked up): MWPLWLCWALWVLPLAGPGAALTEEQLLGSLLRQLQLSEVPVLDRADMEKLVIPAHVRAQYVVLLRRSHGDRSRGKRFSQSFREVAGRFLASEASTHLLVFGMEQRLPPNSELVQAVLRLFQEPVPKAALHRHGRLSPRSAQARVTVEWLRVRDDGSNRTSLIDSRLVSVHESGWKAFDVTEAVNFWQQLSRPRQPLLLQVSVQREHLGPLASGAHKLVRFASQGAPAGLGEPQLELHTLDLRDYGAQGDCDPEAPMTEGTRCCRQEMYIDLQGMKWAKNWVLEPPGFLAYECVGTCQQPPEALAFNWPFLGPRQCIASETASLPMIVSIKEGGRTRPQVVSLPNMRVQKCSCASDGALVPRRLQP

[4] = target: Calmodulin-1 (Homo sapiens) (UniProt P0DP23); assay: CALM1 binders on microarrays, EGTA buffer, profiling panel, biochemical, small-molecule microarray, Cy5-labelled CALM1 (AID 1111); conditions: Cy5-CALM1 binding fluorescence, higher = more signal;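 note: labelled calmodulin applied in Tris saline Tween buffer holding calcium plus EGTA and DTT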
[5] = target: Calmodulin-1 (Homo sapiens) (UniProt P0DP23); assay: calcium-bound CALM1 binders on microarrays, profiling panel, artefact control for SMM control-protein annotation, biochemical, small-molecule microarray, Cy5-labelled CALM1, plus calcium (AID 1112); conditions: Cy5-CALM1 binding fluorescence, higher = more signal;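 note: score merges spot fluorescence with signal to noise from triplicate slides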
[6] = small-molecule microarray binders of probe aWnt5a, primary screen, biochemical, biotinylated probe, 635/667 nm fluorescence (AID 1113); conditions: higher = more signal;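 note: score merges 667 nm fluorescence intensity with signal-to-noise per printed feature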
[7] = small-molecule microarray binders of probe aShh, primary screen, biochemical, biotinylated probe, 635/667 nm fluorescence (AID 1114); conditions: higher = more signal;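 note: probe is biotin-labelled aShh protein from a stem cell growth factor screen; measures binding of labelled protein to compounds printed on the slide; score merges feature fluorescence at 667 nm with signal-to-noise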
[8] = small-molecule microarray binders of probe aNog, primary screen, biochemical, biotinylated probe, 635/667 nm fluorescence (AID 1115); conditions: higher = more signal;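 note: probe is biotinylated aNog protein used at 0.15 µg/mL for 1 h at 4 C; z-score combines 667 nm fluorescence of each spot with its signal to noise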
[9] = target: Torsin-1A-interacting protein 1 (Homo sapiens) (UniProt Q5JTV8); assay: LAP1 binders from COS7 cell lysate, primary screen, small-molecule microarray, 635/667 nm fluorescence (AID 1116); conditions: COS7-hLAP1 lysate binding, 635 nm fluorescence, higher = more signal
Sequence of Torsin-1A-interacting protein 1 (Homo sapiens) (Q5JTV8 whole entry, looked up): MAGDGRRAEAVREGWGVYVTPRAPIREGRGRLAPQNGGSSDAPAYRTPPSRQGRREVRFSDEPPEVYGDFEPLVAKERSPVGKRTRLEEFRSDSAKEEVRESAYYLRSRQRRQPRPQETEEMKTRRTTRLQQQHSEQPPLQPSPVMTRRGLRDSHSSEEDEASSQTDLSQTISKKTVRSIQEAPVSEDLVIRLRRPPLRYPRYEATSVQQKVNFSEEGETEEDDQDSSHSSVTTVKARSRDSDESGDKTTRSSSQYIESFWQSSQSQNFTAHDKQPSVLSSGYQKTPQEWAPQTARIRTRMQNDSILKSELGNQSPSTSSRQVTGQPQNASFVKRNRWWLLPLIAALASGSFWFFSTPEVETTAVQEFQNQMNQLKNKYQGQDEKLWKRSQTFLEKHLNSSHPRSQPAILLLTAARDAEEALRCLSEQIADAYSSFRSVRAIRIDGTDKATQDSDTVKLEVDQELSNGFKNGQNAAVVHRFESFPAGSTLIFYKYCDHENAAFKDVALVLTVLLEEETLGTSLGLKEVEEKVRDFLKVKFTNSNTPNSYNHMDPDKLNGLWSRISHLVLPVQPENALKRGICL

[10] = target: Alpha-bungarotoxin (Bungarus multicinctus) (UniProt P60615); assay: alpha-bungarotoxin binders on microarray, profiling panel, artefact control for SMM control protein annotation, biochemical, small-molecule microarray, Alexa647 label, 635/667 nm fluorescence (AID 1117); conditions: alpha-BTX-A647 binding fluorescence, higher = more signal
Sequence of Alpha-bungarotoxin (Bungarus multicinctus) (P60615 whole entry, looked up): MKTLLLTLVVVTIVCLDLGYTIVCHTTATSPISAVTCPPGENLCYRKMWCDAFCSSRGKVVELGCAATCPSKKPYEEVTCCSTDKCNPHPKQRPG

[11] = target: Albumin (Bos taurus) (UniProt P02769); assay: bovine serum albumin binders on microarray, profiling panel, artefact control for SMM control protein annotation, biochemical, small-molecule microarray, Alexa647 label, 635/667 nm fluorescence (AID 1118); conditions: BSA-A647 binding, fluorescence 635 nm, higher = more signal;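 note: score merges 667 nm emission intensity and signal-to-noise per printed compound spot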
Sequence of Albumin (Bos taurus) (P02769 whole entry, looked up): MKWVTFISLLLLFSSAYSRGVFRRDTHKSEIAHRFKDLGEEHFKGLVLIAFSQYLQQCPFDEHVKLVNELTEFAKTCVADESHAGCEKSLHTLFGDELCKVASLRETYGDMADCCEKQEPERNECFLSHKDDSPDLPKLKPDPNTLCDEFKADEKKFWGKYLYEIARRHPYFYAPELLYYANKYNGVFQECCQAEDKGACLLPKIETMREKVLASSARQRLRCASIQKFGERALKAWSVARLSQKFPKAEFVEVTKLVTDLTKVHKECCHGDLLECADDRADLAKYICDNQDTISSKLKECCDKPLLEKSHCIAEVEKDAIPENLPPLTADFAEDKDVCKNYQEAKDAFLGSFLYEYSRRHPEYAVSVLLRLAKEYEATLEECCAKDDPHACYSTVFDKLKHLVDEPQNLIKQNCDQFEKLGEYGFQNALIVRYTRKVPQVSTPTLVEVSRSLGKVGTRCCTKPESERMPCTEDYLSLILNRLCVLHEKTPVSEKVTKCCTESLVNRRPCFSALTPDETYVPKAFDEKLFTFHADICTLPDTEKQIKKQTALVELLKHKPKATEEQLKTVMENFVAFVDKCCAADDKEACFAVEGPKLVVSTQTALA

[12] = small-molecule microarray binders of probe aXIP, primary screen, biochemical, NeuroSMM set, 635/667 nm fluorescence (AID 1119); conditions: higher = more signal, called active from +8 up or from −8 down;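 note: probe is the protein aXip251-270 applied at 1 µg/mL to compound-printed slides; binding of probe to printed compounds measured as 667 nm fluorescence plus signal to noise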
[13] = small-molecule binders of probe aNOTCH3, primary screen, biochemical, small-molecule microarray, 635/667 nm fluorescence (AID 1120); conditions: higher = more signal;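 note: probe is a biotin-tagged antibody raised against NOTCH3 rather than NOTCH3 protein; score merges spot fluorescence near 667 nm with spot signal to noise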
[14] = small-molecule binders of probe aNOTCH2, primary screen, biochemical, small-molecule microarray, 635/667 nm fluorescence (AID 1121); conditions: higher = more signal;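 note: score merges feature fluorescence read at 667 nm with its signal to noise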
[15] = target: Carbonic anhydrase 2 (Homo sapiens) (UniProt P00918); assay: CAII small-molecule binders, profiling panel, biochemical, small-molecule microarray, Alexa647-labelled CAII (AID 1122); conditions: CAII-A647 binding fluorescence, higher = more signal
[16] = COS7 lysate on small-molecule microarray, probe aHis, 635 nm (AID 1123); conditions: COS7 cell lysate, fluorescence, higher = more signal;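 note: z-score combines 667nm fluorescence intensity with signal-to-noise per printed compound spot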
[17] = compound binding in COS7 lysate, probe aLAP1, primary screen, cell lysate, small-molecule microarray (AID 1124); conditions: probe aLAP1, fluorescence, higher = more signal;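 note: lysate comes from COS7 cells expressing LAP1 and is applied at 0.3 µg/mL; score merges spot fluorescence near 667 nm with signal-to-noise over triplicate slides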
[18] = tested on: Sam68 (KHDRBS1); assay: Sam68 small-molecule binders, primary screen, biochemical, small-molecule microarray, 635 nm fluorescence (AID 1125); conditions: small-molecule microarray binding, higher = more signal;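 note: score merges 667 nm channel intensity with signal to noise over triplicate slides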
[19] = tested on: Chordin-like protein 2 (CHRDL2); assay: CHRDL2 small-molecule binders, primary screen, biochemical, small-molecule microarray, 635 nm fluorescence (AID 1126); conditions: small-molecule microarray binding, fluorescence 635 nm; higher = more signal;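 note: printed compound slides probed with Chrdl2 protein at 4 µg/mL for 1 h at 4 C; score merges 667 nm emission intensity with signal to noise over three replicate slides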
[20] = target: Concanavalin-A (Canavalia ensiformis) (UniProt P02866); assay: ConA small-molecule binders, primary screen, artefact control for SMM control protein annotation, biochemical, small-molecule microarray, Alexa647 label, 635 nm (AID 1127); conditions: ConA-A647 binding fluorescence, higher = more signal;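 note: z combines 667 nm emission intensity with signal-to-noise across three replicate slides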
Sequence of Concanavalin-A (Canavalia ensiformis) (P02866 whole entry, looked up): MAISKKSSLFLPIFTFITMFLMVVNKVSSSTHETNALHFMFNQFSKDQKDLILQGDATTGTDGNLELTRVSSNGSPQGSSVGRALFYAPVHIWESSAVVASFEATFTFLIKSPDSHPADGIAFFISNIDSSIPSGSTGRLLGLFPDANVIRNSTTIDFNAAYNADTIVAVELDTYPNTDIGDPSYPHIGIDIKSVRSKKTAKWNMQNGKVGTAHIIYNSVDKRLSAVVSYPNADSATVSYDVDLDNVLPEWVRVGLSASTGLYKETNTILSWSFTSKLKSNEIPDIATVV

## C=CCC(OC(C)=O)[C@@H]1[C@@H](N(Cc2cc3ccccc3o2)C(=O)Cc2ccc(F)cc2)c2cc(OCCCO)ccc2N1C(=O)c1ccc2ccccc2c1 (stereo not given in full)
[1]
  composite z-score: -0.722
[2]
  z-score: -1.18
[3]
  composite z-score: -0.453
[4]
  composite z-score: -0.478
[5]
  composite z-score: -0.06
[6]
  composite z-score: -0.0843
[7]
  composite z-score: 0.179
[8]
  composite z-score: -0.24
[9]
  composite z-score: 0.0682
[10]
  composite z-score: 1.29
[11]
  composite z-score: -0.379
[12]
  composite Z-score: 0.749 (inactive)
[13]
  composite z-score: -0.118
[14]
  composite z-score: -0.0904
[15]
  composite z-score: 0.31
[16]
  composite z-score: -0.234
[17]
  composite z-score: 0.0099
[18]
  composite z-score: -0.741
[19]
  composite z-score: -0.173
[20]
  composite z-score: -0.679

## CC=CC(O)C1C=CC2C(=O)N(c3ccccc3)C(=O)C2N1Nc1ccccc1F (stereo not given)
[1]
  composite z-score: 0.286
[2]
  z-score: -0.536
[3]
  composite z-score: -0.0207
[4]
  composite z-score: 0.416
[5]
  composite z-score: 0.213
[6]
  composite z-score: 0.339
[7]
  composite z-score: 0.429
[8]
  composite z-score: 1.07
[9]
  composite z-score: 0.0757
[10]
  composite z-score: 0.437
[11]
  composite z-score: 0.245
[12]
  composite Z-score: 1.48 (inactive)
[13]
  composite z-score: 0.541
[14]
  composite z-score: 0.468
[15]
  composite z-score: 0.74
[16]
  composite z-score: 2.08
[17]
  composite z-score: 0.412
[18]
  composite z-score: 0.338
[19]
  composite z-score: 0.295
[20]
  composite z-score: 0.0905

## C=CCN1Cc2ccccc2[C@H]2OC(c3ccc(OCCCO)cc3)=N[C@@]2(CC=C)C1=O
[1]
  composite z-score: 1.46
[2]
  z-score: -1.74
[3]
  composite z-score: 0.725
[4]
  composite z-score: 3.19
[5]
  composite z-score: 1.43
[6]
  composite z-score: -0.0478
[7]
  composite z-score: 0.14
[8]
  composite z-score: -0.44
[9]
  composite z-score: -0.0689
[10]
  composite z-score: 1.36
[11]
  composite z-score: -0.405
[12]
  composite Z-score: 0.911 (inactive)
[13]
  composite z-score: 0.133
[14]
  composite z-score: 0.007
[15]
  composite z-score: 0.418
[16]
  composite z-score: 2.78
[17]
  composite z-score: 0.373
[18]
  composite z-score: 1.31
[19]
  composite z-score: 1.39
[20]
  composite z-score: 0.85

## [N-]=[N+]=NCc1ccccc1C[C@@]1(C(=O)N2CCCCC2)N=C(c2ccc(OCCCO)cc2)O[C@@H]1c1ccccc1
[1]
  composite z-score: 0.785
[2]
  z-score: -3.35
[3]
  composite z-score: -1.01
[4]
  composite z-score: 1.28
[5]
  composite z-score: 0.958
[6]
  composite z-score: 0.0141
[7]
  composite z-score: -0.325
[8]
  composite z-score: 0.46
[9]
  composite z-score: 2.15
[10]
  composite z-score: 1
[11]
  composite z-score: 0.901
[12]
  composite Z-score: 0.269 (inactive)
[13]
  composite z-score: -0.102
[14]
  composite z-score: -0.299
[15]
  composite z-score: 0.606
[16]
  composite z-score: 1.28
[17]
  composite z-score: -0.0762
[18]
  composite z-score: 1.07
[19]
  composite z-score: -1.27
[20]
  composite z-score: 0.64

## Cc1ccc(S[C@]2(C(=O)NCC(F)(F)F)CC(=O)N(Cc3ccccc3C(F)(F)F)[C@@H]2c2ccc(CO)cc2I)cc1
[1]
  composite z-score: -0.784
[2]
  z-score: -0.414
[3]
  composite z-score: -2.12
[4]
  composite z-score: -0.423
[5]
  composite z-score: -0.214
[6]
  composite z-score: -0.0944
[7]
  composite z-score: 0.0483
[8]
  composite z-score: -0.161
[9]
  composite z-score: -0.531
[10]
  composite z-score: 0.444
[11]
  composite z-score: 0.88
[12]
  composite Z-score: -0.0127 (inactive)
[13]
  composite z-score: -0.3
[14]
  composite z-score: -0.14
[15]
  composite z-score: 0.968
[16]
  composite z-score: 0.616
[17]
  composite z-score: 0.116
[18]
  composite z-score: -0.486
[19]
  composite z-score: -1.41
[20]
  composite z-score: -0.35
